Of roughly 8,800 targets only a part is listed; those with a hit were picked by preference. About 0.5% of all pairs of compound and target were hits. Unmarked numbers belong to inactive results.
Key:
Assay in all cases: log2 fold change, soluble protein after heating vs DMSO (PISA); higher = thermal stabilisation; K562 lysate, 10 uM; active = over 0.2 and 3.5 SD of the protein, either way, in both replicates (recomputed)
ibrutinib = compound: C=CC(=O)N1CCC[C@@H](n2nc(-c3ccc(Oc4ccccc4)cc3)c3c(N)ncnc32)C1 [ibrutinib]
Procedure, shortened: (§1)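 Pellets of K562 cells were dounce-homogenised in PBS pH 7.4 with 1 mM MgCl2, and the crude extract was held at 1 mg/mL protein for a 30 min treatment with 10 μM compound. Aliquots were heated for 3 min over 48°C-58°C and pooled before NP-40 was added to 0.5% at 4°C. The supernatant from 21,000xg for 90 min was quantified by TMTpro 16plex LC-MS/MS with channel sums equalised. Values are reported from duplicates as log-two fold change in thermal stability relative to solvent controls.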

[1] = compound: CC(=O)c1cnc2ccc(-c3cc(Cl)c(O)c(Cl)c3)nc2c1N[C@H]1CC[C@H](CN(C)C)CC1
Procedure, shortened: as §1

ralimetinib = compound: CC(C)(C)Cn1c(N)nc2ccc(-c3[nH]c(C(C)(C)C)nc3-c3ccc(F)cc3)nc21 [ralimetinib]
Procedure, shortened: as §1

[2] = compound: CC(C)(O)CC(=O)NCCn1ccc2ncnc(Nc3ccc(Oc4cccc(C(F)(F)F)c4)c(Cl)c3)c21
Procedure, shortened: as §1

[3] = compound: CC(C)C1=C2N=C(C=C(N2N=C1)NCC3=CC=CC=C3)NCCCCCCN
Procedure, shortened: as §1

[4] = compound: CC1=C(C(CC(=O)N1)C2=CC=C(C=C2)C(F)(F)F)C(=O)NC3=C(C=C4C(=C3)C=NN4)F
Procedure, shortened: as §1

[5] = compound: CC1=C(C2=C(C=C1)C(=O)C3=CC=CC=C3N2CCCN)C
Procedure, shortened: as §1

[6] = compound: CC1=C(C=C(C=C1)NC(=O)C2=CC(=CC=C2)C(C)(C)C#N)NC3=CC4=C(C=C3)N=CN(C4=O)C
Procedure, shortened: as §1

[7] = compound: CC1=C(C=C(C=C1)NC(=O)C2=CC(=CC=C2)N(C)C)NC(=O)C3=CC=C(C=C3)O
Procedure, shortened: as §1

[8] = compound: CC1=CC=C(C=C1)SC2=C3C=C(SC3=CN=C2)C(=O)N
Procedure, shortened: as §1

Chain of UniProt P54886 (P54886 whole entry, looked up): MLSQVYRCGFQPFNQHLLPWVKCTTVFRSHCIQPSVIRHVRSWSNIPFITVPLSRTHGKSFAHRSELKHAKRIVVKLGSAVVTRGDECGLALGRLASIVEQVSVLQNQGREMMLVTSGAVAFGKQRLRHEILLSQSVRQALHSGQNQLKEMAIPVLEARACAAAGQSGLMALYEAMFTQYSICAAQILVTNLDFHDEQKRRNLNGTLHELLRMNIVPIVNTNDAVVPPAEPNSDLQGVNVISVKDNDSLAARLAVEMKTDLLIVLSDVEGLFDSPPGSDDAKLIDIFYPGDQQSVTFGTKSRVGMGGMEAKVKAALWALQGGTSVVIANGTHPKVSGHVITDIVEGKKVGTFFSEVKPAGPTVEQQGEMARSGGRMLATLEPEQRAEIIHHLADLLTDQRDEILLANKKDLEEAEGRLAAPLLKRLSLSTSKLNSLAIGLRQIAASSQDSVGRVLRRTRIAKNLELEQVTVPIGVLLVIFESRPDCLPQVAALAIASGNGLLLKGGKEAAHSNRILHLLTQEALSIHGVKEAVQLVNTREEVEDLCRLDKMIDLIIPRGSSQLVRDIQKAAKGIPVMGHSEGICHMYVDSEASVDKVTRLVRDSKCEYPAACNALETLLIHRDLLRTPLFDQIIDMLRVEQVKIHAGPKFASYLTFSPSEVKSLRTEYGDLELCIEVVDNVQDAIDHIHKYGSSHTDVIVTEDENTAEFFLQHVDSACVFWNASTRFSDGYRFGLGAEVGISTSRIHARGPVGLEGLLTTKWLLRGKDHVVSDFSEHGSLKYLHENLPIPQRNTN
Chain of UniProt P14621 (P14621 whole entry, looked up): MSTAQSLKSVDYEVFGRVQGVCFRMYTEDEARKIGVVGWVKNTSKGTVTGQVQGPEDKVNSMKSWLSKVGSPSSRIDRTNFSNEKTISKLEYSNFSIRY
Chain of UniProt Q9BT30 (Q9BT30 whole entry, looked up): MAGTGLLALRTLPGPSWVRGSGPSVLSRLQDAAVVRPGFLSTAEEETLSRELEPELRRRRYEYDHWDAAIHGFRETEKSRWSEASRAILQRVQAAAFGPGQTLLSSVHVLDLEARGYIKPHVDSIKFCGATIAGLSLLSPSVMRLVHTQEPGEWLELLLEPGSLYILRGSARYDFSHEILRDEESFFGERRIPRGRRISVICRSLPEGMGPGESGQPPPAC
Chain of UniProt Q9BXX2 (Q9BXX2 whole entry, looked up): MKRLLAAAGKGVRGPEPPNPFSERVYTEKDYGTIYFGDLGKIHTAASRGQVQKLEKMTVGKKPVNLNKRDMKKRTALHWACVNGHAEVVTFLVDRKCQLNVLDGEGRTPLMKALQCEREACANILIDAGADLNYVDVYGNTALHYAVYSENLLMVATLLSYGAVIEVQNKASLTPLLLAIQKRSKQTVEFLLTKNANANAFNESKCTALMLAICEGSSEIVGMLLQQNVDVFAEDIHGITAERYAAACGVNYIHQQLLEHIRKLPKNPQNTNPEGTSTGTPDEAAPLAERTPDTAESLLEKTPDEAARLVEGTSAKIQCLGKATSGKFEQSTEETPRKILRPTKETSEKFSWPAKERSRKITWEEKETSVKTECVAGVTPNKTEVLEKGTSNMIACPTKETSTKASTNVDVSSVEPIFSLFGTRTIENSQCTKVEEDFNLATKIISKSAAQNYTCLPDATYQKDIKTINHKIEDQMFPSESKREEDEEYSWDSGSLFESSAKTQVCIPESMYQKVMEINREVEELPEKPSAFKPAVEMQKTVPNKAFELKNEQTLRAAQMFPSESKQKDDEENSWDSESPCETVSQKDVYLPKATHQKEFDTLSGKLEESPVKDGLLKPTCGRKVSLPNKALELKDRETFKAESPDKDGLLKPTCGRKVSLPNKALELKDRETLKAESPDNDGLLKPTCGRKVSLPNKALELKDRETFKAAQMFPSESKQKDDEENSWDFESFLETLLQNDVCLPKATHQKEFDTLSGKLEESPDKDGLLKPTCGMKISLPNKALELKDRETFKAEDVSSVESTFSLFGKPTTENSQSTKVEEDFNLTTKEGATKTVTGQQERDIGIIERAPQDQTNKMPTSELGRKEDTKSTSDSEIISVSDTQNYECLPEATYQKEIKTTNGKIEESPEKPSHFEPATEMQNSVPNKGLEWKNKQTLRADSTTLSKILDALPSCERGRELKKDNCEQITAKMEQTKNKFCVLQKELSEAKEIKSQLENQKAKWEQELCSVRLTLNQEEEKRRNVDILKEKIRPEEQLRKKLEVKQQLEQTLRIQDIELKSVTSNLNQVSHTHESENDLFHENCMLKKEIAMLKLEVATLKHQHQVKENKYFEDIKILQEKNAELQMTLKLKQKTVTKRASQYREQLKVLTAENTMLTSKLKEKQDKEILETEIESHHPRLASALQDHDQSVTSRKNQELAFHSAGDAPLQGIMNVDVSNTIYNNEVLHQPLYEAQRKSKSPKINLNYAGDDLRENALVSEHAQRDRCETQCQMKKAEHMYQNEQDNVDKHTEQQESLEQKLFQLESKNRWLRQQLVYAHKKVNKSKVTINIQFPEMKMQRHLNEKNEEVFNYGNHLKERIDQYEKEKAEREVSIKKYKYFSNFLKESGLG
Chain of UniProt P78536 (P78536 whole entry, looked up): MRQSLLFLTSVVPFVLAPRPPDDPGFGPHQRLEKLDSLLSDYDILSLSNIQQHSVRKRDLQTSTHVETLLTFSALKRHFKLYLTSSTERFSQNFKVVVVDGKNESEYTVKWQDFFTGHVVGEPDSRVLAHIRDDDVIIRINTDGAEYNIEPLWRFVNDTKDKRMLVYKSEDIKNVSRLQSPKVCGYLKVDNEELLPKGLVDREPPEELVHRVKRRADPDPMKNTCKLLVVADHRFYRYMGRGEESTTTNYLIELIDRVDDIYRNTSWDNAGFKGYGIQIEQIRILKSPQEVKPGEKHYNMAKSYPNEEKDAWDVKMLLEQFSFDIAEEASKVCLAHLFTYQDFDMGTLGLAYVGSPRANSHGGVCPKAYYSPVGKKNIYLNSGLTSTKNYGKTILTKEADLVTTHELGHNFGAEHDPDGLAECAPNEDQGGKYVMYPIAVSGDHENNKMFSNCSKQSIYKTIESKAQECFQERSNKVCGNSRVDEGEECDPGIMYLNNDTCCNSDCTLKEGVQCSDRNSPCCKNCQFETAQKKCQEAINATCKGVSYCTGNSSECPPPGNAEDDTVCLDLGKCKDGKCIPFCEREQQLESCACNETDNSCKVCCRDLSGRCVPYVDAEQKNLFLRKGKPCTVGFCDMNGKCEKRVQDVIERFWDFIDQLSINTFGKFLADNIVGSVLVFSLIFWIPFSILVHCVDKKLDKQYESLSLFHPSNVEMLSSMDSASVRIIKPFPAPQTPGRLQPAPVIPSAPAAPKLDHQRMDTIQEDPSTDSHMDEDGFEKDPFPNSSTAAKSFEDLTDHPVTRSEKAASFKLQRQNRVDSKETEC
Chain of UniProt Q99758 (Q99758 whole entry, looked up): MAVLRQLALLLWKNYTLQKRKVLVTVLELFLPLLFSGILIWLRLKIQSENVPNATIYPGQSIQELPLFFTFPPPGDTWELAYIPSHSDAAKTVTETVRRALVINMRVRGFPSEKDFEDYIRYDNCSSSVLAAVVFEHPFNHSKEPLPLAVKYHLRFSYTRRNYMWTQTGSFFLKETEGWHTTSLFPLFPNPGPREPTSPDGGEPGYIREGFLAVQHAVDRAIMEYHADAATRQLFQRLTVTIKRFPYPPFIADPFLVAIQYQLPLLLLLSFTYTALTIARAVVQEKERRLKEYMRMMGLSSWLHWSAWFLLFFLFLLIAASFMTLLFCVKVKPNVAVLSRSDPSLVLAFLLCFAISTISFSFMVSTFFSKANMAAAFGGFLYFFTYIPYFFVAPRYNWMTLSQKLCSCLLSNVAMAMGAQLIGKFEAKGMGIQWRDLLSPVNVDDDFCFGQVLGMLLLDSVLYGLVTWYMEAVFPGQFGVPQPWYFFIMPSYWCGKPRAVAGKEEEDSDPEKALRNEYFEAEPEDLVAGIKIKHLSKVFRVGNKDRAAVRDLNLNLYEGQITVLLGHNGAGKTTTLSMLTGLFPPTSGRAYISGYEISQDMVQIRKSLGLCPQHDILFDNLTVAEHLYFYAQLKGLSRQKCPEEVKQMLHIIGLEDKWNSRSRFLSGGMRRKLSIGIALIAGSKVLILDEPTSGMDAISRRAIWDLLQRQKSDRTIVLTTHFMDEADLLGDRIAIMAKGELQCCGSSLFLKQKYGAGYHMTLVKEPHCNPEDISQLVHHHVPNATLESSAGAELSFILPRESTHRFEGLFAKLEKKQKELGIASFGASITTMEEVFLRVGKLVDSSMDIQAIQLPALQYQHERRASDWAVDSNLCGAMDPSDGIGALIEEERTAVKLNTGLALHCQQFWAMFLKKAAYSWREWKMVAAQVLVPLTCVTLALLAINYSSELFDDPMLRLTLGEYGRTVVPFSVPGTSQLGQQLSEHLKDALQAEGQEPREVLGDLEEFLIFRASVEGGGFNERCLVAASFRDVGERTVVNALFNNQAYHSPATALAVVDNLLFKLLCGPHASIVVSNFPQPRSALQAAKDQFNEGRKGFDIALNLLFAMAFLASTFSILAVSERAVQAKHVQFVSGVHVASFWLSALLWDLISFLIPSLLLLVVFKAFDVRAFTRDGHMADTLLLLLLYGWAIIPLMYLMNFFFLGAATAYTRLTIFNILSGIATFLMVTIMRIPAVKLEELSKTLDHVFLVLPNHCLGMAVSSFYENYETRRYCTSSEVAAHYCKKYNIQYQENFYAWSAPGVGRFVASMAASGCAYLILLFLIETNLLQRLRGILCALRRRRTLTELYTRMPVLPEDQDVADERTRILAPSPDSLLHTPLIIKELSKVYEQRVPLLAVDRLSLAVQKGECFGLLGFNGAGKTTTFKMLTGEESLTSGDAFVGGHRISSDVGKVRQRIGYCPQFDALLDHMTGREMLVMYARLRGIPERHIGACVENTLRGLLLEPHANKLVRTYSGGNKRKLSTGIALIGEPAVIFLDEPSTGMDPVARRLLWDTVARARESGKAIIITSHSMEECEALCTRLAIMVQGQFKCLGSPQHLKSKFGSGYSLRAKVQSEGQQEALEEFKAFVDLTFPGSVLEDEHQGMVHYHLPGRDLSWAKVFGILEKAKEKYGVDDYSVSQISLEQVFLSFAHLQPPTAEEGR

| Target | log2 fold change (ibrutinib) | log2 fold change [1] | log2 fold change (ralimetinib) | log2 fold change [2] | log2 fold change [3] | log2 fold change [4] | log2 fold change [5] | log2 fold change [6] | log2 fold change [7] | log2 fold change [8] |
| --- | --- | --- | --- | --- | --- | --- | --- | --- | --- | --- |
| ANXA11 (UniProt P50995) | -0.005 | -0.027 | -0.002 | 0.057 | 0.034 | -0.031 | 0.023 | -0.041 | 0.01 | 0 |
| AMDHD2 (UniProt Q9Y303) | – | – | – | – | – | – | – | 0.014 | – | – |
| ALKBH7 (UniProt Q9BT30) | – | – | 0.116 | 0.09 | -0.085 | 0.256 | -0.012 | 0.077 | 0.019 | – |
| ALDH3A1 (UniProt P30838) | – | -0.197 | -0.274 | -0.259 | 0.04 | – | 1.23 (active) | 0.432 | -0.001 | -0.119 |
| ANKRD40 (UniProt Q6AI12) | 0.008 | – | 0.062 | 0.05 | 0.051 | 0.027 | -0.231 | 0.075 | 0.087 | – |
| ADAM17 (UniProt P78536) | 0.037 | – | -0.012 | -0.032 | -0.056 | 0.16 | -0.029 | -0.013 | -0.027 | – |
| AGGF1 (UniProt Q8N302) | 0.034 | 0.077 | -0.014 | -0.023 | -0.017 | -0.011 | – | 0.034 | -0.04 | -0.341 |
| ACAT1, A0A5F9ZHJ0 | – | – | 0.034 | -0.129 | – | -0.106 | – | – | 0.013 | – |
| APEX1 (UniProt P27695) | 0.048 | -0.001 | -0.014 | 0.026 | 0.006 | 0.001 | -0.02 | -0.011 | 0.01 | 0.019 |
| ANKRD10 (UniProt Q9NXR5) | -0.076 | -0.172 | 0.005 | 0.042 | -0.023 | 0.046 | 0.004 | -0.008 | 0.046 | -0.085 |
| ARHGAP6 (UniProt O43182) | 0.081 | -0.008 | -0.018 | -0.038 | -0.017 | 0.101 | -0.007 | 0.002 | 0.01 | -0.018 |
| AGPAT2 (UniProt O15120) | – | – | 0.1 | -0.071 | 0.046 | 0.03 | – | -0.064 | 0.013 | – |
| ANKRD30B (UniProt Q9BXX2) | -0.063 | -0.086 | -0.007 | -0.16 | 0.038 | -0.098 | -0.064 | – | 0.024 | -0.167 |
| ALDH2 (UniProt P05091) | -0.001 | 0.081 | 0.002 | -0.012 | 0.199 | -0.013 | 0.014 | -0.081 | 0 | 0.01 |
| ABCC5 (UniProt O15440) | -0.109 | 0.012 | -0.216 | -0.145 | -0.015 | – | -0.094 | 0.019 | 0.187 | -0.019 |
| ANKRD30A (UniProt Q9BXX3) | -0.01 | 0.77 | 0.014 | 0.088 | – | 0.007 | 0.038 | -0.088 | 0.077 | -0.177 |
| ADK, A0A5F9ZH76 | 0.168 | 0.005 | – | – | – | -0.156 | – | – | – | 0 |
| ABRACL (UniProt Q9P1F3) | 0.109 | -0.179 | – | – | 0.001 | -0.112 | 0.142 | 0.051 | – | 0.015 |
| ACLY isoform 2 (UniProt P53396) | -0.015 | 0.028 | -0.022 | 0.07 | – | 0.008 | – | 0.018 | -0.008 | -0.01 |
| ARHGEF2 (UniProt V9GYF0) | – | 0.02 | -0.041 | -0.126 | – | -0.055 | -0.011 | – | 0.008 | -0.07 |
| ALDH18A1 isoform 2 (UniProt P54886) | – | – | -0.308 | -0.245 | – | – | -0.378 | 0.03 | 0.19 | – |
| ACYP2 (UniProt P14621) | 0.086 | 0.004 | 0.026 | -0.018 | 0.044 | 0.047 | – | -0.036 | 0.025 | 0.04 |
| ABCA3 (UniProt Q99758) | -0.036 | -0.002 | -0.041 | -0.13 | -0.023 | – | -0.112 | 0.062 | -0.028 | 0.128 |

From the supplement of paper PMC10849652
